Screening data as filed in PubChem.
TRHR PAM: TRH receptor (human) allosteric enhancement | P34981 | TRHR cells, fluo-8 calcium fluorescence, EC20 TRH enhancement | enhancement, % at 2 µM | 360,000 tested, 0.66% active | AID 493056; in the data active = enhancement above about 30%
Target sequence (P34981 whole entry, looked up): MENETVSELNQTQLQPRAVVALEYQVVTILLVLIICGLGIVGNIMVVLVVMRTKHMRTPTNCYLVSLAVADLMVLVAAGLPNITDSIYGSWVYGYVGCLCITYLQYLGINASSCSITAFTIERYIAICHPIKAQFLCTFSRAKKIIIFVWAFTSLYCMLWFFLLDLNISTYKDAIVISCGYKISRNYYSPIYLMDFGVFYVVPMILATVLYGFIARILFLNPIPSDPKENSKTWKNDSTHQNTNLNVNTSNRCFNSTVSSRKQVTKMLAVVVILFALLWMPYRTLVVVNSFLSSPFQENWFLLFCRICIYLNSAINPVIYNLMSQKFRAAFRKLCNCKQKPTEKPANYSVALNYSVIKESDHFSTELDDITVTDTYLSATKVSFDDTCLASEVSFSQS
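TRHR-expressing cells loaded with fluo-8 calcium dye were read kinetically (ex 480/em 530) during compound addition, then stimulated with an EC20 of TRH (10 nM final). Enhancement of the Gq-mediated intracellular calcium response was scored.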
TRHR ag: TRH receptor (human) agonism; P34981; TRHR cells, calcium flux fluo-8, FDSS agonist mode; activation, % at 2 µM; 360,000 tested, 0.18% active
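In this calcium-flux screen, cells bearing human TRHR are dye-loaded with fluo-8, baselined for 10 cycles, then exposed to library compounds; positive kinetic calcium responses during the agonist phase mark hits, with TRH as control.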
D1 potentiator: enhances dopamine response at the human D1 receptor; HEK293 TREx D1 cells, calcium flux, dopamine EC20 potentiation; AID 504651; P21728; potentiation, % at 10 µM; 360,000 tested, 0.036% active; in the data active = potentiation above about 30%
D1 ag: activates the human D1 dopamine receptor. HEK293 T-REx D1 cells, calcium flux, agonist mode. P21728. activation, % at 2 µM. 360,000 tested, 1% active
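Tetracycline-induced HEK293 TREx D1 cells, force-coupled to calcium signalling, were dye-loaded with a no-wash calcium kit. Compound was pin-added after a 10 s baseline. Fluorescence was read kinetically at 1 cycle/s for 180 s, with calcium rises flagged as agonism.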
D1 antagonist: blocks dopamine activation of the human D1 receptor; activity change, negative = inhibition, % at 10 µM; 360,000 tested, 3.2% active; P21728; HEK293 TREx D1 cells, calcium flux, dopamine EC80; stronger effect = lower value; in the data active = activity change below about -30%
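Tetracycline-induced HEK293 T-REx cells with force-coupled D1 receptor were loaded with a no-wash calcium dye. Compound was added after a 10 s baseline and read kinetically for 180 s; EC80 dopamine was then added and calcium flux followed another 180 s.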
Large screens that a line does not name were inactive. An excerpt weighted towards active compounds, which were near 4.6% of everything screened. Rule as the data show it, unless noted: active = activation above about 30%; inactive = the rest.

COC(=O)c1ccc(CN2CCC(CO)(CCOc3ccccc3)CC2)cc1	none
Cc1cccc(-c2nnc(SCC(=O)Nc3ccc(C)c(C)c3)o2)c1	none
C=CCNc1ncnc2c1[nH]c1ccc(C)cc12	D1 antagonist -32
COc1ccc(/C=C2\SC(=O)N(CCCC(=O)Nc3ccc(C(=O)O)cc3)C2=O)cc1OC	none
CCOC(=O)Cn1c(=O)n(C2CCCC2)c(=O)c2ccccc21	TRHR PAM 41
Cc1ccc(CSCCNC(=O)c2ccc(N(C)S(=O)(=O)c3ccccc3)cc2)cc1	none
CN(c1ccc(C(=O)NCCSCc2ccc(Cl)cc2)cc1)S(=O)(=O)c1ccccc1	D1 ag 39
Cc1ccc(-c2cc(C(=O)NCc3ccccn3)c3ccccc3n2)cc1C	none
COc1cc(OC)cc(C(=O)NC(C(=O)Nc2ccc3c(c2)OCO3)C(C)C)c1 (stereo unspecified)	none (no result: D1 potentiator)
Cn1c(N)c(-c2ccccc2)c2ccc([N+](=O)[O-])cc2c1=O	D1 ag 242
CCOC(=O)c1c(NC(=O)C2COc3ccccc3O2)sc2c1CCN(Cc1ccccc1)C2 (stereo unspecified)	none
O=S(=O)(NCc1ccc(Cl)cc1)c1cccc2cccnc12	none
O=C(O)c1cccc(S(=O)(=O)Nc2ccc3c(c2)CCC3)c1	none
O=C(CSc1nc(-c2ccccc2)[nH]c1-c1ccccc1)Nc1ccc2c(c1)OCO2	D1 antagonist -30.2
Cc1cc(=O)oc2c3c(cc(OCC(=O)NC(Cc4ccc(Cl)cc4)C(=O)O)c12)OC(C)(C)CC3 (stereo unspecified)	none
CC[C@@H](C(=O)[C@@H](C)[C@@H](O)[C@H](C)CCc1ccc(C)c(O)c1C(=O)O)[C@H]1O[C@](CC)([C@H]2CC[C@](O)(CC)[C@H](C)O2)C[C@@H]1C	TRHR PAM 40, TRHR ag 100, D1 ag 207, D1 antagonist -64
O=C(NC1CCCCC1)N(Cc1nc2ccccc2c(=O)[nH]1)C1CCCC1	D1 antagonist -64
Cc1ccccc1Nc1nc(N)c(C(=O)c2ccccc2Cl)s1	D1 ag 95, D1 antagonist -48
CC(=O)CC1(C)OC(N)=C(C#N)C1(C#N)C#N (stereo unspecified)	D1 antagonist -30
COc1ccccc1NC(=O)CSc1nnc(C)n1CCc1ccccc1	none
O=C(O)c1cc(C2CC2)nc2ccccc12	none
Cc1ccc(Nc2ccc(C(N)=O)cc2[N+](=O)[O-])cc1C	D1 antagonist -53
COc1cccc(OC)c1OCCOc1ccc(C(=O)c2ccccc2)cc1	D1 antagonist -35
O=C(O)c1ccc2c(c1)C(=O)N(N1C(=O)c3ccccc3C1=O)C2=O	TRHR PAM 31
COc1cc(NC(=O)COc2ccccc2Cl)ccc1NC(=O)c1cccs1	none
COc1ccc(C(=O)NCC(=O)OCC(=O)Nc2cccc(S(=O)(=O)N3CCCC3)c2)cc1	none
CCCC/C(=N\NC(=O)c1ccc(Br)o1)c1ccccc1	D1 antagonist -66
CCC(C)NS(=O)(=O)c1ccc(NC(=O)C(Sc2ccccc2)c2ccccc2)cc1 (stereo unspecified)	none
COc1ccc(N(CC(=O)N/N=C/c2ccc(F)cc2)S(=O)(=O)c2ccccc2)cc1	none
Cc1ccc(Cl)cc1N1CCN(CC(=O)Nc2ccc(CN3CCCCC3)cc2)CC1	D1 ag 54, D1 antagonist -48
Cc1cccc(CN2C(=O)c3ccccc3S(=O)(=O)c3ccc(C(=O)NCCCN4CCCC4)cc32)c1	none
c1ccc(C(c2ccccc2)N2CCN(Cc3nc(-c4cnccn4)no3)CC2)cc1	none
Cc1ccccc1NC(=O)Nc1nnc(Cc2ccc([N+](=O)[O-])cc2)s1	TRHR PAM 40
CCOC(=O)c1ccc(Nc2sc(C(=O)c3cccc([N+](=O)[O-])c3)c(N)c2C#N)cc1	D1 antagonist -32
N#CCC(CNc1ncc(C(F)(F)F)cc1Cl)OC(=O)c1ccc(Cl)cc1Cl (stereo unspecified)	D1 ag 30.8
O=C(C[n+]1cccc2ccccc21)c1ccc(Br)cc1	none
CCN(CC)S(=O)(=O)c1cccc(C(=O)N/N=C2\CCCC(=O)C2)c1	D1 ag 38
CC(=O)c1ccc(S(=O)(=O)NCc2cccnc2)cc1	none
CC(C)COc1ccc(C(=O)CCN2CCCCC2)cc1	none
CN(c1ccccc1)S(=O)(=O)c1ccc(C(=O)Nc2nnc(-c3ccc(F)cc3)o2)cc1	none
CCO[C@@H]1OC(C(=O)N2CCN(C)CC2)=C[C@H](C2CCCCC2)[C@H]1CCCO	none
Cc1cc(=O)[nH]c2c(C)cc(S(=O)(=O)NCc3ccccc3)cc12	D1 antagonist -39
Clc1ccc2nc3c4ccccc4cnn3c2c1	none
O=C(NCc1ccccc1)c1nc(S(=O)(=O)Cc2ccc(F)cc2)ncc1Cl	D1 antagonist -46
CN(C)S(=O)(=O)c1ccc(NC(=O)N2CCN(c3ccccc3)CC2)cc1	none
